ALOX15B inhib: qHTS Assay for Inhibitors of 15-hLO-2 (15-human lipoxygenase 2) | Polyunsaturated fatty acid lipoxygenase ALOX15B (Homo sapiens), O15296 | purified 15hLO-2, xylenol orange hydroperoxide absorbance | Potency, µM (titrated, usually from 57.1 µM), most hits filed as inhibitors | 0.56% of 110,000 active | AID 881, 2007; further: nearly all actives have a fitted effect of over 60% in size
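Read-out: hydroperoxide product oxidises ferrous iron, measured as xylenol orange complex via the 573-to-405 nm absorbance ratio after 30 min. Reaction: 50 nM enzyme, 15 min compound preincubation, 45 uM arachidonic acid, 90 min RT, Hepes pH 7.5 with Triton X-100.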
Casp7 inh: qHTS Assay for Allosteric/Competitive Inhibitors of Caspase-7; P55210; recombinant caspase-7, Ac-DEVD-AFC fluorescence rate; Potency, µM (series often up to 57.5 µM), most hits filed as inhibitors; 0.02% of 75,000 active; AID 889, 2007; active means well fitted inhibition curve with a large enough effect in the main read-out, with a control signal flat, not every such curve was filed as active; inconclusive means small, poorly fitted or top-dose-only effect, or a change in a side signal
15-hLO inh: qHTS Assay for Inhibitors of 15-hLO (15-human lipoxygenase). purified 15hLO-1, xylenol orange hydroperoxide absorbance. Potency, µM (titrated, usually from 57.1 µM), most hits filed as inhibitors. 1.4% of 74,000 active. AID 887, 2007; further: nearly all actives have a fitted effect of over 55% in size
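Purified human 15hLO-1 (40 nM final) in 25 mM Hepes pH 7.5, 0.01% Triton X-100 was preincubated with compound 15 min at room temperature, then reacted 6 min with 50 uM arachidonic acid; hydroperoxide detected by Fe-XO, 573/405 nm absorbance ratio.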
Hsp90 Hop PPI: qHTS Assay for Disrupters of an Hsp90 Co-Chaperone Interaction. Hsp90 C-terminal peptide / TPR2A (Hop) interaction, human. AlphaScreen TPR2A-His6 binding biotin-Hsp90 C-terminal peptide. Potency, µM (series often up to 57 µM). 0.44% of 71,000 active. AID 595, 2007; active means well fitted curve in either direction with a large enough effect; inconclusive means small, poorly fitted or top-dose-only effect, or another doubt
Tau fil binding: qHTS Assay for Tau Filament Binding | recombinant tau filaments, thioflavin S fluorescence, 15 h; filaments grown with octadecylsulfate alongside compound | Potency, µM (highest dose often 57.1 µM) | AID 596, 2007 | 2% of 71,000 active | Microtubule-associated protein tau (Homo sapiens), P10636;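 further: actives lower thioflavin S fluorescence by blocking filaments or displacing dye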
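His-tagged recombinant human tau (exons 2, 3 and 10 included), 1 uM, was induced to fibrillize by 30 uM sodium octadecylsulfate with compound present. After 15 h at 37 C, thioflavine S fluorescence (ex 450, em 510 nm) was read.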
Caspase-1 inhib: qHTS Assay for Allosteric/Competitive Inhibitors of Caspase-1. P29466. Caspase-1 enzyme, Ac-WEHD-AFC fluorogenic rate. Potency, µM (highest dose often 57.5 µM), usual class: inhibitors. 0.03% of 75,000 active. AID 900, 2007
Numbers stand for hits; n = inactive; u = inconclusive; x = not tested or not shown; [ ] = another dose, or the depositor's remark. An excerpt weighted towards active compounds, which were near 2.4% of everything screened. Unless noted, the call rests on the fitted dose curve; in most records, active means well fitted curve in the direction sought with a large enough effect; inconclusive means small, poorly fitted or top-dose-only effect, or another doubt; inactive means no such curve, though single readings can be large; an effect the other way counts as inactive or inconclusive.

SMILES	ALOX15B inhib	Casp7 inh	15-hLO inh	Hsp90 Hop PPI	Tau fil binding	Caspase-1 inhib
Cc1cc2oc3c(c(=O)c2cc1C)C(c1ccc(C(C)C)cc1)N(CCCN1CCOCC1)C3=O (stereo not drawn)	x	n	u	n	4µM	n
COc1ccccc1CNS(=O)(=O)c1ccc(NC(C)=O)cc1	n	n	n	n	n	n
CC1=C(/C=C/C(C)=C/C=C/C(C)=C/C=C/C=C(C)/C=C/C=C(C)/C=C/C(=O)[C@]2(C)CC(O)CC2(C)C)C(C)(C)CC(O)C1 (stereo partly drawn)	n	n	3.2µM	x	x	n
O=C(OCc1cc(=O)n2c(n1)sc1ccccc12)c1ccc2c(=O)n3c(nc2c1)CCC3	n	n	u	n	6.3µM	n
c1csc(CNc2cc(-c3ccoc3)ncn2)c1	n	n	n	n	n	n
O=C1C=C(N2CCN(c3ccccn3)CC2)C(=O)c2c(O)ccc(O)c21	n[11.4 µM]	n[11.5 µM]	n[11.4 µM]	u	1.6µM	n[11.5 µM]
CC1Cc2ccccc2N1C(=O)CCS(=O)(=O)c1cccc2nonc12 (stereo not drawn)	n	n	n	n	n	n
CCOc1ccc(NC2c3ccccc3C(=O)N2Cc2ccc3c(c2)OCO3)cc1 (stereo not drawn)	n	x	x	x	x	x
CCC(C)NC(=O)/C(=C/c1ccco1)c1ccccc1 (stereo not drawn)	n	x	x	x	x	x
CN1CCN(C(=O)c2cc3nc(-c4ccccc4)cc(C(F)(F)F)n3n2)CC1	n	n	n	n	25.1µM	n
Oc1ccc(-c2[nH]nc(-c3ccccc3)c2-c2nc3ccccc3[nH]2)cc1	n	x	x	x	x	x
O=c1cc(-c2c(F)c(F)c(F)c(F)c2F)oc2c(F)c(F)c(F)c(F)c12	n	n	n	n	15.8µM	n
CCOC(=O)c1cn(-c2ccccc2)nc1-c1cccnc1	x	n	n	x	x	n
COC(=O)c1cc(-c2ccccc2)sc1NC(=O)CN1C(=O)c2ccccc2C1=O	n	x	x	x	x	x
CC(=O)C1=C(C)NC(SCC(=O)c2ccc(-c3ccccc3)cc2)=C(C#N)C1c1cccnc1 (stereo not drawn)	n	x	x	x	x	x
N#CC1=C(N)SC(N)=C(C#N)C1c1ccnc2ccccc12	u	n	4µM	u	n	u
CCN(C(N)=S)c1ccccc1	n	x	x	x	x	x
Cc1nn(-c2ccccc2)c2c1C(c1cccnc1)N1C=C(S(=O)(=O)N3CCCCC3)C=CC1=N2 (stereo not drawn)	n	n	n	u	16µM	n
Nc1c(C(=O)c2ccccc2)oc2ccc(Br)cc12	n	n	n	n	n	u
COc1ccc(Cl)c(N2CCN(CCCNC(=O)Nc3ccc(C)cc3)CC2)c1	n	n	n	n	16µM	n
CNc1sc(C(=O)c2cccs2)c(N)c1-c1nc2ccccc2s1	n	n	u	u	5.01µM	n
c1csc(-c2ncc3ccccn23)c1	n	n	n	n	n	n
O=C(NCC1COc2ccccc2O1)C1CCC(CNc2c(N3CCCCC3)c(=O)c2=O)CC1 (stereo not drawn)	n	n	n	n[2.3 µM]	n	n
Cc1cc(=O)c2c(O)c(O)ccc2o1	n	n	u	n	n	n
CN(C)S(=O)(=O)c1cccc(-c2nnc(SCc3cc(Cl)cc4c3OCOC4)n2N)c1	n	n[0.00368 µM]	12.6µM	n	n	n
Cc1c(C)n(C)c2ccc(C(=O)NCc3cccs3)cc12	x	n	10µM	n[2.3 µM]	n	n
Cc1ccc(C)c(N2CCN(C(=O)CCS(=O)(=O)c3cccc4nonc34)CC2)c1	n	n	n	n	31.6µM	n
O=C(Nc1ccc(CN2CCCCC2)cc1)c1ccc2c(c1)OCO2	n	n	n	n	n	n
O=[N+]([O-])c1cccnc1N1CCCCC1	n	x	x	x	x	x
CC(/C=C1\N=C(SCc2ccccc2Cl)SC1=O)=C\c1ccccc1	25µM	x	x	x	x	x

Source: PubChem
